Bioassay records from PubChem BioAssay.
V-ATPase pHluor = regulators of yeast V-ATPase proton transport. S. cerevisiae, pHLuorin cytosolic pH fluorescence. response, % at 10 µM. actives 0.37% (n = 350,000). AID 504577; in the data active means response mostly above about 7.3%, no sharp cut-off; inactive means mostly below about 5.4%; further: actives read high
OPRM1-OPRD1 inv = inverse agonist of human OPRM1-OPRD1 heterodimerization; actives 0.21% (n = 340,000); inhibition, % at 9.3 µM; cell-based MOR-DOR heterodimer luminescence, inverse agonism; AID 504357; P35372+P41143; in the data active means inhibition above about 22%, passing the limit was not always enough
Target sequence (P35372 whole entry, looked up): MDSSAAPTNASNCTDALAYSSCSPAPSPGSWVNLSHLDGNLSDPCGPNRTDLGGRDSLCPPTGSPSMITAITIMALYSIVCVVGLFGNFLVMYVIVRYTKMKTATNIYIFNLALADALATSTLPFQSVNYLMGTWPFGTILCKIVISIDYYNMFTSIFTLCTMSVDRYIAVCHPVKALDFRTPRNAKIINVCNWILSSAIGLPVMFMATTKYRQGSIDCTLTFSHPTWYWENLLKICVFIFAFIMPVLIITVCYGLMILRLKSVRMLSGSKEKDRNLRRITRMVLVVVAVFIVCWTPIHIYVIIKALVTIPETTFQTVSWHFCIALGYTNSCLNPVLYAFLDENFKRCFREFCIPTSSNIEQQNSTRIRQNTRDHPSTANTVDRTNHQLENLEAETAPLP
Target sequence (P41143 whole entry, looked up): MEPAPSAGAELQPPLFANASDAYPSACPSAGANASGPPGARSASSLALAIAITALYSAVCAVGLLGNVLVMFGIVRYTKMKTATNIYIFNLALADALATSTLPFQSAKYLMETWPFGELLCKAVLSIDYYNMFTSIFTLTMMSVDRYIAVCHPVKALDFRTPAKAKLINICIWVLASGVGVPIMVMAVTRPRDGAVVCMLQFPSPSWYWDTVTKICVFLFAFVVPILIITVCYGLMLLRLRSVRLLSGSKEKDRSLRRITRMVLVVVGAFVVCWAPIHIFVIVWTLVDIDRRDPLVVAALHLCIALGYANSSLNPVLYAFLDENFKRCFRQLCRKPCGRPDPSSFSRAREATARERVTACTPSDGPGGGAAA
MOR-DOR ag = OPRM1-OPRD1 heterodimerization agonism; actives 0.3% (n = 340,000); cells, luminescence; activation, % at 9.3 µM; P35372+P41143; in the data active means activation above about 18%
HTR5A ag = activates human HTR5A in OPRM1-OPRD1 agonist counter-screen | P47898 | HTR5A agonist assay, luminescence, cell-based | activation, % at 9.3 µM | actives 0.61% (n = 340,000); in the data active means activation mostly above about 9.5%, no sharp cut-off; inactive means mostly below about 7.6%
HTR5A inv ag = counter-screen for OPRM1-OPRD1 inverse agonists: human HTR5A inverse agonism; HTR5A cell line, luminescence; inhibition, % at 9.3 µM; actives 0.083% (n = 340,000); in the data active means inhibition mostly above about 23%, no sharp cut-off; inactive means mostly below about 18%
MIN6 prolif-1 = MIN6 beta-cell proliferation induction. AID 2380. proliferation, % at 10 µM. actives 0.29% (n = 330,000). MIN6 cells proliferation, ATPlite luminescence, 48 h; cells starved in 0.2% serum; 100% = growth in 10% serum;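 active means compounds whose signal lies at least 3.5 SD above the mean of all wells on their plate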
MIN6 prolif-2 = MIN6 beta-cell replication induction, confirmed; MIN6 beta-cell proliferation, ATPlite luminescence, 48 h; cells kept in 0.2% serum; scaled between 0.2% and 10% serum; 920 tested, under 10 active; AID 463095; shares compounds with MIN6 prolif-1; proliferation increase, % at 50 µM;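 active means proliferation increase above 40% at any of the four tested concentrations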
Numbers stand for hits. Rows were chosen to be rich in hits. Some 1.7% of all compounds tested hit in one or more screens of this group.

How did O=C(CSc1n[nH]c(=O)n1Cc1ccco1)Nc1ccccc1Cl do in these assays?
V-ATPase pHluor: inactive; OPRM1-OPRD1 inv: inactive; MOR-DOR ag: inactive; HTR5A ag: inactive; HTR5A inv ag: inactive; MIN6 prolif-1: inactive

What do the screens show for `CCCOc1c(Cl)cc(C(=O)NC)cc1OC`?
V-ATPase pHluor: inactive; OPRM1-OPRD1 inv: inactive; MOR-DOR ag: inactive; HTR5A ag: inactive; HTR5A inv ag: inactive; MIN6 prolif-1: 9.7; MIN6 prolif-2: inactive

How did CCN1CCN(C(=O)C2CCN(S(=O)(=O)c3ccc(Br)cc3)CC2)CC1 do in these assays?
V-ATPase pHluor: inactive; OPRM1-OPRD1 inv: inactive; MOR-DOR ag: inactive; HTR5A ag: inactive; HTR5A inv ag: inactive; MIN6 prolif-1: inactive

What do the screens show for `O=C(O)C1(c2ccccc2)CCN(S(=O)(=O)c2ccc(F)c(F)c2)CC1`?
V-ATPase pHluor: inactive; OPRM1-OPRD1 inv: inactive; MOR-DOR ag: inactive; HTR5A ag: inactive; HTR5A inv ag: inactive; MIN6 prolif-1: inactive

Results for CC(C)n1cnc2c(N(C)c3cccc(Cl)c3)nc(N(CCO)CCO)nc21 ?
V-ATPase pHluor: inactive; OPRM1-OPRD1 inv: inactive; MOR-DOR ag: inactive; HTR5A ag: inactive; HTR5A inv ag: inactive; MIN6 prolif-1: 17.5; MIN6 prolif-2: inactive

How did CCOc1ccccc1NC(=O)N1CCC(NC(=O)c2ccccc2C)CC1 do in these assays?
V-ATPase pHluor: inactive; OPRM1-OPRD1 inv: inactive; MOR-DOR ag: inactive; HTR5A ag: inactive; HTR5A inv ag: inactive; MIN6 prolif-1: 7.8; MIN6 prolif-2: inactive

How did CCOc1cccc(NC(=O)/C(C#N)=C\c2cn(CC(=O)O)c3ccccc23)c1 do in these assays?
V-ATPase pHluor: inactive; OPRM1-OPRD1 inv: inactive; MOR-DOR ag: inactive; HTR5A ag: inactive; HTR5A inv ag: inactive; MIN6 prolif-1: inactive

What do the screens show for `COc1ccc(C(=O)N=C2SC3CS(=O)(=O)CC3N2c2ccc(N(C)C)cc2)cc1OC` (stereo not drawn)?
V-ATPase pHluor: inactive; OPRM1-OPRD1 inv: inactive; MOR-DOR ag: inactive; HTR5A ag: inactive; HTR5A inv ag: inactive; MIN6 prolif-1: 14; MIN6 prolif-2: inactive

Results for O=C(c1ccc(N2CCOCC2)c([N+](=O)[O-])c1)N1CCN(Cc2ccccc2)CC1 ?
V-ATPase pHluor: inactive; OPRM1-OPRD1 inv: inactive; MOR-DOR ag: inactive; HTR5A ag: inactive; HTR5A inv ag: inactive; MIN6 prolif-1: 5.8; MIN6 prolif-2: inactive

How did Oc1cccc2c(NC(=S)Nc3ccc(SC(F)F)cc3)cccc12 do in these assays?
V-ATPase pHluor: inactive; OPRM1-OPRD1 inv: inactive; MOR-DOR ag: inactive; HTR5A ag: inactive; HTR5A inv ag: inactive; MIN6 prolif-1: inactive

How did CCOCCCNc1nc(=S)[nH]c2cc(OC)c(OC)cc12 do in these assays?
V-ATPase pHluor: inactive; OPRM1-OPRD1 inv: inactive; MOR-DOR ag: inactive; HTR5A ag: inactive; HTR5A inv ag: inactive; MIN6 prolif-1: 7.2; MIN6 prolif-2: inactive

How did O=C(CSc1n[nH]c(=O)[nH]c1=O)c1ccc(Cl)cc1Cl do in these assays?
V-ATPase pHluor: inactive; OPRM1-OPRD1 inv: inactive; MOR-DOR ag: inactive; HTR5A ag: inactive; HTR5A inv ag: inactive; MIN6 prolif-1: inactive

What do the screens show for `CCn1c(SCC(=O)N/N=C/c2ccc(OC)c(OC)c2)nc2ccccc21`?
V-ATPase pHluor: inactive; OPRM1-OPRD1 inv: inactive; MOR-DOR ag: inactive; HTR5A ag: inactive; HTR5A inv ag: inactive; MIN6 prolif-1: 7.8; MIN6 prolif-2: inactive

Results for CCNC(=O)c1ccc(NS(=O)(=O)c2ccc3[nH]c(=O)[nH]c3c2)cc1 ?
V-ATPase pHluor: inactive; OPRM1-OPRD1 inv: inactive; MOR-DOR ag: inactive; HTR5A ag: inactive; HTR5A inv ag: inactive; MIN6 prolif-1: inactive

How did Cc1ccccc1Nc1nc(-c2ccccc2)c(C(=O)Nc2cccnc2)s1 do in these assays?
V-ATPase pHluor: inactive; OPRM1-OPRD1 inv: inactive; MOR-DOR ag: inactive; HTR5A ag: inactive; HTR5A inv ag: inactive; MIN6 prolif-1: inactive

How did Cc1cc(NS(=O)(=O)c2ccc(NC(=O)CSc3nnc(-c4ccco4)n3C)cc2)nc(C)n1 do in these assays?
V-ATPase pHluor: inactive; OPRM1-OPRD1 inv: inactive; MOR-DOR ag: inactive; HTR5A ag: inactive; HTR5A inv ag: inactive; MIN6 prolif-1: 5.8; MIN6 prolif-2: inactive

How did CC1=NCC(C)c2ccccc21 (stereo not drawn) do in these assays?
V-ATPase pHluor: inactive

How did COc1nc(N)nc(N)c1NS(=O)(=O)c1ccc(C)cc1 do in these assays?
V-ATPase pHluor: inactive; OPRM1-OPRD1 inv: inactive; MOR-DOR ag: inactive; HTR5A ag: inactive; HTR5A inv ag: inactive; MIN6 prolif-1: 9.8; MIN6 prolif-2: inactive

What do the screens show for `Cc1nc(N)c(C#N)c(-c2ccc3c(c2)OCO3)c1C`?
V-ATPase pHluor: inactive; OPRM1-OPRD1 inv: inactive; MOR-DOR ag: inactive; HTR5A ag: inactive; HTR5A inv ag: inactive; MIN6 prolif-1: 5.3; MIN6 prolif-2: inactive

How did CC(=O)N1CCCc2cc(S(=O)(=O)N3CCCC(C(=O)Nc4ccccc4C)C3)ccc21 (stereo not drawn) do in these assays?
V-ATPase pHluor: inactive; OPRM1-OPRD1 inv: inactive; MOR-DOR ag: inactive; HTR5A ag: inactive; HTR5A inv ag: inactive; MIN6 prolif-1: inactive

What do the screens show for `CCCc1cc(=O)[nH]c(SCC(=O)c2ccc3c(c2)OCCO3)n1`?
V-ATPase pHluor: inactive; OPRM1-OPRD1 inv: inactive; MOR-DOR ag: inactive; HTR5A ag: inactive; HTR5A inv ag: inactive; MIN6 prolif-1: 0.0; MIN6 prolif-2: inactive

What do the screens show for `Cc1c(N=Nc2ccc(O)cc2)c(=O)n(-c2ccccc2)n1C`?
V-ATPase pHluor: inactive; OPRM1-OPRD1 inv: inactive; MOR-DOR ag: inactive; HTR5A ag: inactive; HTR5A inv ag: inactive; MIN6 prolif-1: inactive

How did CCOC(=O)c1cc2c(=O)n3cccc(C)c3nc2n(CC2CCCO2)c1=NC(C)=O (stereo not drawn) do in these assays?
V-ATPase pHluor: inactive; OPRM1-OPRD1 inv: inactive; MOR-DOR ag: inactive; HTR5A ag: inactive; HTR5A inv ag: inactive; MIN6 prolif-1: 9.6; MIN6 prolif-2: inactive

What do the screens show for `Cc1c(N=C2NC(=O)/C(=C/c3ccc(O)cc3)S2)c(=O)n(-c2ccccc2)n1C`?
V-ATPase pHluor: inactive; OPRM1-OPRD1 inv: inactive; MOR-DOR ag: inactive; HTR5A ag: inactive; HTR5A inv ag: inactive; MIN6 prolif-1: 4.4; MIN6 prolif-2: inactive

What do the screens show for `CN(C)S(=O)(=O)c1cc([N+](=O)[O-])ccc1N1CCCCCC1`?
V-ATPase pHluor: inactive; OPRM1-OPRD1 inv: inactive; MOR-DOR ag: inactive; HTR5A ag: inactive; HTR5A inv ag: inactive; MIN6 prolif-1: 12; MIN6 prolif-2: inactive

How did CC(C)[C@H](N)C(=O)NC[C@H]1CC[C@H](C(=O)N[C@@H](Cc2ccccc2)C(=O)O)CC1 do in these assays?
V-ATPase pHluor: inactive; OPRM1-OPRD1 inv: inactive; MOR-DOR ag: inactive; HTR5A ag: inactive; HTR5A inv ag: inactive; MIN6 prolif-1: inactive

Results for Cn1c(N)nc2nc[nH]c2c1=S ?
V-ATPase pHluor: inactive; OPRM1-OPRD1 inv: inactive; MOR-DOR ag: inactive; HTR5A ag: inactive; HTR5A inv ag: inactive

Results for O=C(Nc1c(Cl)cc(Cl)cc1C(=O)NCCN1CCOCC1)c1ccc(Cl)cc1Cl ?
V-ATPase pHluor: inactive; OPRM1-OPRD1 inv: inactive; MOR-DOR ag: inactive; HTR5A ag: inactive; HTR5A inv ag: inactive; MIN6 prolif-1: 8.7; MIN6 prolif-2: inactive
